Compounds without any hit were thinned out: in the full panel of roughly 83,000, 20% have a hit.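 Interpretation: 100, growth as untreated; towards 0, rising growth inhibition; 0, no net growth; 0 to -100, cell death. Compounds scoring below 10 were considered active.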 Unmarked numbers belong to inactive results. Active and inactive are the calls of the source.
The compounds below were run on OVCAR-4 ovarian (assay: NCI-60 one-dose screen, 48 h (100 = growth as untreated, 0 = no growth, -100 = all killed)). Details: 10 µM unless noted.

SMILES	growth
COc1cc(C(=O)N2CCN(c3ccccc3)CC2)c2ccccc2n1	57.5%
S=c1nc2[nH]c3ccccc3c2n[nH]1	102%
NCCCN1CCCC1=O	111%
Cc1c(Cl)cccc1N=C=S	87.4%
O=[n+]1ccn([O-])c2ccccc21	106%
Nc1ncnc2c1ncn2C1OC(CO)C2OC21 (centres undefined)	109%
CCOc1ccc2c(c1)c(C)cc(C)[n+]2CC	58.8%
Cc1ccc(S(N)(=O)=O)cc1Cl	115%

Each compound was assayed on SK-OV-3 ovarian in the same assay as above. Details: 10 µM unless noted.

SMILES	growth
Nc1ccc(F)c(Cl)c1F	113%
COc1ccc(Br)c2c1C(=O)CC2	112%
Oc1cccnc1CN1CCCC1	103%
CC(C)(CC(=O)O)CC(=O)O	120%
CN=S(=O)(OCCCCCOS(=O)(=NC)c1ccc(C)cc1)c1ccc(C)cc1 (centres undefined)	100%
NC(CO)(CO)c1ccccc1	105%
CC1CC2C3CCC4=CC(=O)CCC4(C)C3CCC2(C)C1(O)C(=O)CO (centres undefined)	102%
CC(c1ccccc1)N1C(=O)CSC1=S (centres undefined)	104%
CN1CCN(C(=S)S)CC1	111%
Nc1ncnc(Nc2ccccc2)n1	117%
O=c1cc(C(F)(F)F)[nH]c(=S)[nH]1	99.9%
CCOC(=O)c1c(C)[nH]c(C)c1C=O	94%
CCOP(=O)(NC(c1ccccc1)c1ccccc1)OCC	107%
CC(C)(C)[Si](C)(C)OCC1OC(n2cnc3c(N)ncnc32)CC1OS(C)(=O)=O (centres undefined)	101%
Nc1nc(Cl)cc(Cl)n1	91.1%
C=C(C)COc1ccc(C(C)(C)C)cc1	95.9%
Nc1ccc2c(c1)Cc1cc(N)c(N)cc1-2	93.7%
Clc1ccc(C(SCc2ccccc2)SCc2ccccc2)cc1	94.9%
O=[N+]([O-])c1ccc(-c2nc(N(CCO)CCO)c3ccccc3n2)o1	-4.36% (active)

SMILES	growth
CCNC(=O)OCCc1c2ccccc2nc2ccccc12	109%
C=C(OC(C)=O)c1ccccc1	96%
O=C(OCc1ccccc1)n1nnc2ccccc21	112%
Cc1ccc2nc(N)nnc2c1	93.7%
CC(=O)NC(CCC(=O)c1ccccc1)C(=O)O (centres undefined)	87.5%
CCOC(=O)/C(C#N)=C\c1c[nH]c2ccccc12	96.2%
CCN(C(=O)Nc1ccccc1Cl)c1ccccc1	113%
Nc1cc2ccccc2c(O)c1O	79.3%
COc1cc(C(=O)N2CCN(c3ccccc3)CC2)c2ccccc2n1	5.77% (active)
Cc1ccc(C)c(CCO)c1	100%
S=c1nc2[nH]c3ccccc3c2n[nH]1	89.3%
NCCCN1CCCC1=O	116%
Cc1c(Cl)cccc1N=C=S	104%
O=[n+]1ccn([O-])c2ccccc21	109%
Nc1ncnc2c1ncn2C1OC(CO)C2OC21 (centres undefined)	105%
CCOc1ccc2c(c1)c(C)cc(C)[n+]2CC	83.4%
Cc1ccc(S(N)(=O)=O)cc1Cl	110%
O=C1C=Cc2ccccc2/C1=C/c1[nH]c(=O)[nH]c1O	32.8%

These compounds were tested on IGROV1 ovarian in the same assay as above. Details: 10 µM unless noted.

SMILES	growth
Nc1ccc(F)c(Cl)c1F	116%
Oc1cccnc1CN1CCCC1	102%
CC(C)(CC(=O)O)CC(=O)O	111%
CN=S(=O)(OCCCCCOS(=O)(=NC)c1ccc(C)cc1)c1ccc(C)cc1 (centres undefined)	13.6%
NC(CO)(CO)c1ccccc1	104%
CC1CC2C3CCC4=CC(=O)CCC4(C)C3CCC2(C)C1(O)C(=O)CO (centres undefined)	117%
CC(c1ccccc1)N1C(=O)CSC1=S (centres undefined)	-31.6% (active)
CN1CCN(C(=S)S)CC1	74.4%
Nc1ncnc(Nc2ccccc2)n1	102%
O=c1cc(C(F)(F)F)[nH]c(=S)[nH]1	105%
CCOC(=O)c1c(C)[nH]c(C)c1C=O	103%
CCOP(=O)(NC(c1ccccc1)c1ccccc1)OCC	92.2%
CC(C)(C)[Si](C)(C)OCC1OC(n2cnc3c(N)ncnc32)CC1OS(C)(=O)=O (centres undefined)	114%
Nc1nc(Cl)cc(Cl)n1	100%
C=C(C)COc1ccc(C(C)(C)C)cc1	112%
Nc1ccc2c(c1)Cc1cc(N)c(N)cc1-2	97.9%
Clc1ccc(C(SCc2ccccc2)SCc2ccccc2)cc1	93.2%

SMILES	growth
C=C(OC(C)=O)c1ccccc1	113%
O=C(OCc1ccccc1)n1nnc2ccccc21	110%
Cc1ccc2nc(N)nnc2c1	109%
CC(=O)NC(CCC(=O)c1ccccc1)C(=O)O (centres undefined)	104%
CCN(C(=O)Nc1ccccc1Cl)c1ccccc1	103%
Nc1cc2ccccc2c(O)c1O	67.3%
NC(CSSCC(N)C(=O)O)C(=O)O (centres undefined)	31.8%
COc1cc(C(=O)N2CCN(c3ccccc3)CC2)c2ccccc2n1	17.4%
Cc1ccc(C)c(CCO)c1	115%
S=c1nc2[nH]c3ccccc3c2n[nH]1	103%
NCCCN1CCCC1=O	104%
Cc1c(Cl)cccc1N=C=S	108%
O=[n+]1ccn([O-])c2ccccc21	106%
Nc1ncnc2c1ncn2C1OC(CO)C2OC21 (centres undefined)	111%
CCOc1ccc2c(c1)c(C)cc(C)[n+]2CC	82.3%
Cc1ccc(S(N)(=O)=O)cc1Cl	109%
O=C1C=Cc2ccccc2/C1=C/c1[nH]c(=O)[nH]c1O	33.2%
